40 molecules from PubChem BioAssay (Tox21) can be followed below.

The structures appear in SMILES notation. “And” between values parts separate entries of the source, which are not always exact repeats. Equal entries are not always repeated. Inconclusive results are not listed. A call without a number means that no potency is given here. A structure can be active in one record and inactive in another. The source made the active and inactive calls. The call rests on the fitted dose curve.
Potency means the concentration at half of the fitted maximal effect.

The experiment is described as follows: qHTS assay for small molecule agonists of the p53 signaling pathway (AID 651631). Further: nearly all actives have a fitted effect of over 15% in size. As to conditions: HCT-116 p53RE-bla reporter, beta-lactamase FRET ratio, 16 h; series mostly up to 73.3 µM. The text has this: U.S. Tox21 Program National Center for Advancing Translational Sciences [NCATS] NIH Chemical Genomics Center [NCGC] U.S. Environmental Protection Agency [EPA] National Institutes of Environmental Health Sciences [NIEHS] National Toxicology Program [NTP] U.S. Food and Drug Administration [FDA] Tox21 Assay Overview: p53, a tumor suppressor protein, is activated following cellular insult, including DNA damage and other cellular stresses. The activation of p53 regulates cell fate by inducing DNA repair, cell cycle arrest, apoptosis, or cellular senescence. The activation of p53, therefore, is a good indicator of DNA damage and other cellular stresses. The CellSensor p53RE-bla HCT-116 cell line (Invitrogen) contains a stably integrated beta-lactamase reporter gene under control of the p53 response elements. The activation of the reporter gene under culture conditions can be detected by fluorescence intensity. This cell line was used to screen the Tox21 compound library in a 1536-well plate format and to identify agonists that activate the p53 signaling pathway.
Tox21 Assay Protocol Summary: The p53RE-bla cells were dispensed at 4,000 cells/5 ul/well in 1536-well black wall/clear bottom plates using a Multidrop dispenser. After the assay plates were incubated at a 37 C/5% CO2 incubator for 5 hours, 23 nL of compounds dissolved in DMSO, positive controls or DMSO only was transferred to the assay plate by a pin tool. The plates were incubated at 37 C for 16 hours. After 1 uL of LiveBLAzerTM B/G FRET substrate was added using a Flying Reagent Dispenser, the plates were incubated at room temperature for 2 hours, and fluorescence intensity was measured by an Envision plate reader.
`Oc1cc(Cl)ccc1Cl`: the Potency entry is “inactive”. To `COc1ccc(C(CN(C)C)C2(O)CCCCC2)cc1` (stereo not given) belongs “inactive”. On to `NCc1cccnc1`, for which the Potency result is “inactive”. Regarding `c1nc[nH]n1`, the Potency result is “inactive”. For `CCN(CC)C(=O)/C(Cl)=C(\C)OP(=O)(OC)OC`, the Potency result is “inactive”.

Consider `C=CC(=O)OCCO`, for which the Potency result was “inactive”.

In the case of `Nc1cccnc1`, the Potency entry was “inactive”.

As for `O=P(Oc1ccccc1)(Oc1ccccc1)Oc1ccccc1`, the Potency result was “inactive”. As to `CC(C)c1ccc(CO)cc1`, the Potency entry was “inactive”. For `Cc1ccc(OP(=O)(Oc2ccc(C)cc2)Oc2ccc(C)cc2)cc1`, the Potency entry was “inactive”.

Turning to `CC1(C)C(C=C(Cl)Cl)C1C(=O)OC(C#N)c1cccc(Oc2ccccc2)c1` (stereo not given), the Potency result is “inactive”.

With `O=P(O)(O)CCCl`, the Potency entry was “inactive”. In the case of `c1ccc(P(c2ccccc2)c2ccccc2)cc1`, the Potency result was “inactive”.

Take `CC(C)NC(C)C`: the Potency entry is “inactive”.

For `O=C(O)CC[N+](=O)[O-]`, the Potency result is “inactive”.

Regarding `Cc1ccccc1[N+](=O)[O-]`, the Potency entry was “inactive”. As to `CCCCCCCCOC(=O)c1ccccc1C(=O)OCCCCCCCC`, the Potency entry is “inactive”. Regarding `NNC(=S)NN`, the Potency entry was “inactive”. Consider `S=C1NCCN1`, for which the Potency result is “inactive”. Take `Nc1ccncc1`: the Potency entry was “inactive”. Turning to `O=Cc1ccco1`, the Potency entry is “inactive”. In the case of `CCOc1cc(Oc2ccc(C(F)(F)F)cc2Cl)ccc1[N+](=O)[O-]`, the Potency result was “inactive”.

As for `O=C(Nc1ccc(Br)cc1)c1cc(Br)cc(Br)c1O`, the Potency is 8.41 µM (active) and 1.53 µM (active) and 12.2 µM (active). For `CCOc1cc(C=O)ccc1O`, the Potency entry was “inactive”.

`CCOC(=O)C(C)OC(=O)c1cc(Oc2ccc(C(F)(F)F)cc2Cl)ccc1[N+](=O)[O-]` (stereo not given): the Potency result was “inactive”. As for `CNC(=O)N(C)c1nnc(C(C)(C)C)s1`, the Potency result was “inactive”.

In the case of `CCC(C)(C)c1ccc(O)cc1`, the Potency result is “inactive”. As to `CCN(N=O)C(N)=O`, the Potency result was “inactive”. To `CCCCCCCCCCCOC(=O)c1ccccc1C(=O)OCCCCCCCCCCC` belongs “inactive”; to `C=C(C)C(=O)OCC1CO1` (stereo not given), “inactive”. To `C[C@]12CCC(=O)C[C@@H]1CC[C@@H]1[C@@H]2CC[C@]2(C)[C@@H](O)CC[C@@H]12` belongs “inactive”.

On to `CCCCNC(=O)n1c(NC(=O)OC)nc2ccccc21`, for which the Potency was 13.6 µM (active) and 15.4 µM (active). The figure for `CN(C)c1ccc(C(=O)c2ccc(N(C)C)cc2)cc1` is 605 nM (active) and 273 nM (active). Regarding `CCC(C)c1cc([N+](=O)[O-])cc([N+](=O)[O-])c1O` (stereo not given), the Potency entry was “inactive and 864 nM (active)”. `Clc1nc(Cl)nc(Cl)n1`: the Potency result is “inactive”.

In the case of `O=[N+]([O-])c1c(Cl)c(Cl)c(Cl)c(Cl)c1Cl`, the Potency result is “inactive”. In the case of `CC(C)(OOC(C)(C)c1ccccc1)c1ccccc1`, the Potency entry is “inactive”. As for `CCC(CC)Nc1c([N+](=O)[O-])cc(C)c(C)c1[N+](=O)[O-]`, the Potency result was “inactive”. To `CNC(=O)Oc1cccc2c1OC(C)(C)O2` belongs “inactive”; to `COC(=O)c1sccc1S(=O)(=O)NC(=O)Nc1nc(C)nc(OC)n1`, “inactive”.
